According to PubChem BioAssay AID2781 (National Center for Advancing Translational Sciences (NCATS), 2010):
The source made the active and inactive calls.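 How the source made its calls: active means compound whose NMR saturation transfer difference test with menin is positive, showing direct binding to the protein; inactive means the rest.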

Target: Menin (Homo sapiens) (UniProt O00255)
Assay: Confirmation of Inhibitors Targeting the Menin-MLL Interaction in MLL Related Leukemias: NMR spectroscopy to verify direct binding of compounds to menin
Settings: purified menin, NMR STD binding, 100 uM
Source text: qHTS Assay for Inhibitors Targeting the Menin-MLL Interaction in MLL Related Leukemias NIH Chemical Genomics Center [NCGC] NIH Molecular Libraries Probe Centers Network [MLPCN] MLPCN Grant: MH084875-01A1 Assay Submitter (PI): Jolanta Grembecka, Tomasz Cierpicki, University of Virginia Translocations of the MLL (Mixed Lineage Leukemia) gene are frequently found in human leukemias affecting both children and adults. Fusion of MLL to one of more than 60 genes results in generation of oncogenic proteins upregulating Hox genes, which are vital to blood cell development. Patients harboring fusion of the MLL gene suffer from aggressive leukemias and respond poorly to available therapies. All of the oncogenic fusion proteins have a preserved N-terminal fragment of MLL that has been identified to interact with menin. It has been recently discovered that association with menin is critical to the leukemogenic activity of the MLL fusion oncoproteins. Selective targeting of the menin-MLL interaction could provide an attractive therapeutic approach to develop novel drugs for MLL-related leukemias. Small molecules blocking the menin-MLL interaction should reverse the oncogenic potential of MLL fusion proteins. We have developed and optimized a fluorescence polarization-based assay for the identification of Menin-MLL inhibitors. The assay was run employing two different MLL-derived peptides. The present assay uses a 12 amino acid peptide labeled with fluorescein at its N-terminus. This peptide consists of the menin high affinity binding motif from MLL and is potently bound by menin. Another peptide with a mutated sequence, labeled with Texas Red, was used in parallel as a less stringent screen for inhibitors. The present assay was developed to confirm hits from this primary screen, examining saturation transfer differences in NMR spectra upon incubation of the menin protein with compound.
The Menin protein, the MLL-wild type (w.t.) derived peptide (N-terminal 12 amino acids), the MLL-derived peptide labeled with Texas Red and the MLL-w.t. peptide labeled with Fluorescein were kindly supplied by laboratory of Dr. Jolanta Grembecka, University of Virginia. All protein and peptide solutions were stored in single use aliquots at -80C. The Buffer components for all assays were purchased from Sigma-Aldrich (St. Louis, MO) and Invitrogen (Carlsbad, CA). Assay Reagents: 1. Menin protein 2. MLL w.t. 3. NMR buffer: 50mM phosphate, 50mM NaCl, 1mM DTT, pH = 7.5 NMR protocol: 1. Prepare 450 uL of menin (2.5 uM) in complex with 100uM compound in NMR buffer and run STD (Saturation Transfer Difference) on NMR Bruker 600 MHz 2. Prepare 450 uL of menin (2.5 uM) in complex with 100 uM compound and 25uM of MLL w.t. in NMR buffer and run STD (Saturation Transfer Difference) on NMR Bruker 600 MHz

Chain of Menin (Homo sapiens) (O00255 whole entry, looked up): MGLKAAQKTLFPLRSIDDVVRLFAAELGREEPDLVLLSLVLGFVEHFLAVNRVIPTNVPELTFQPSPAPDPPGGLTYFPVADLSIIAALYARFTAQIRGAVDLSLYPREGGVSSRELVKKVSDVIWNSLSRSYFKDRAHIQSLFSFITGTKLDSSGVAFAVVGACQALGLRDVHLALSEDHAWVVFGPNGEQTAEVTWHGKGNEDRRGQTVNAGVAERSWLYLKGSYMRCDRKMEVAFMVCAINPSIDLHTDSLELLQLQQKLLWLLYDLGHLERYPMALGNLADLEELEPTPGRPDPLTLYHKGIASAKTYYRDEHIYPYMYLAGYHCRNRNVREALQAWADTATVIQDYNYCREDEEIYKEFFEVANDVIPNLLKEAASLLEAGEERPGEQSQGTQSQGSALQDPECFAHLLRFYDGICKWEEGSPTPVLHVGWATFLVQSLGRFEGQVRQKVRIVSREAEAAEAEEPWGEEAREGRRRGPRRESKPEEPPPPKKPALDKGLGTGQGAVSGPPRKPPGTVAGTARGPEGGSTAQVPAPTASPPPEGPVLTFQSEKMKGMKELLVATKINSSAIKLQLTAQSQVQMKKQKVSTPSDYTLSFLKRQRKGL

Row | SMILES | outcome
1 | COC(=O)[C@H](C)NC(=O)c1cc2c(cn1)[nH]c1ccccc12 | inactive; negative
2 | CC(=O)NC1C(=O)N(CCN2CCOCC2)c2ccc(C)cc21 (stereo not given) | inactive; negative
3 | CCC(=O)Nc1ccc(-c2cc(-c3ccccc3)nc(-c3ccc(NC(=O)CC)cc3)n2)cc1 | inactive; negative
4 | NC(=NCCCCCCN=C(N)/N=C(\N)Nc1ccc(Cl)cc1)/N=C(\N)Nc1ccc(Cl)cc1 | inactive; negative
5 | CC(c1ccccc1)c1nnc(NC(=O)Nc2ccccc2F)s1 (stereo not given) | inactive; negative
6 | Cc1cc(N/N=C/c2ccc(O)cc2)c2cccc(C)c2n1 | inactive; negative
7 | N=C1c2ccccc2CN1c1ccc(N2CCOCC2)c(S(=O)(=O)Nc2ccc(Cl)cc2)c1 | inactive; negative
8 | CCOc1ccc2c(c1)C(NC(C)=O)C(=O)N2CCN1CCOCC1 (stereo not given) | inactive; negative
9 | CC(=O)NC1C(=O)N(CCN2CCOCC2)c2ccc(Cl)cc21 (stereo not given) | inactive; negative
10 | O=C1C(SCCO)=C(SCCO)C(=O)c2ccccc21 | inactive; negative
11 | CCCC(c1nnnn1Cc1ccco1)N1CCN(C2CCCC2)CC1 (stereo not given) | active; positive
12 | CCOC(=O)c1cnc2ccc(OCC)cc2c1N1CCN(C)CC1 | active; positive
13 | O=C(C[N+]12CC[N+](CC(=O)c3ccc(F)cc3)(CC1)CC2)c1ccc(F)cc1 | active; positive
14 | CN(C)C(CNc1ncnc2sc3c(c12)CCCCC3)c1ccco1 (stereo not given) | active; positive
15 | CN(C)c1ccc(C2CC(=O)C=C(Nc3ccccc3N)C2)cc1 (stereo not given) | inactive; negative
16 | COc1ccccc1C(=O)Nc1ccnn1C1CCN(CC2CC=CCC2)CC1 (stereo not given) | active; positive
17 | CCOC(=O)c1cnc2ccc(OC)cc2c1Nc1ccc(N2CCN(C)CC2)cc1 | inactive; negative
18 | CCNC(=S)N1CCN(c2nc(CC)nc3sc4c(c23)CCCC4)CC1 | inactive; negative
19 | CCCC[n+]1c2ccccc2cc2ccccc21 | inactive; negative
20 | CCC(c1nnnn1Cc1ccc(F)cc1)N1CCN(C2CCCCC2)CC1 (stereo not given) | active; positive

Row | SMILES | outcome
21 | CC(C)Sc1nc(N2CCOCC2)c2c3c(sc2n1)COC(C)(C)C3 | inactive; negative
22 | O=C(Nc1cc(Br)ccc1O)c1cc(-c2ccco2)on1 | inactive; negative
23 | CCOc1cc(CNCCc2ccc(S(N)(=O)=O)cc2)ccc1OCc1ccccc1 | active; positive
24 | CCCC(c1nnnn1Cc1cccs1)N1CCN(C2CCCC2)CC1 (stereo not given) | active; positive
25 | CNC[C@H](CC1CCCCC1)NC[C@H](Cc1ccccc1)NCCC12CC3CC(CC(C3)C1)C2 | inactive; negative
26 | O=C(CCC1CCCCC1)NCCN1C2=NC[C@H](Cc3ccc(O)cc3)N2C[C@H]1Cc1ccc(O)cc1 | active; positive
27 | C[C@H](NC(=O)c1cc2c(cn1)[nH]c1ccccc12)C(=O)O | inactive; negative
28 | O=C(Nc1ccc(F)c(Cl)c1)c1cc(-c2ccco2)on1 | inactive; negative
29 | Cc1cc2[nH]c3c(c[n+](C)c4ccccc34)c2cc1C | inactive; negative
30 | COc1ccccc1NS(=O)(=O)c1cc(NC(=O)Nc2cccc(C)c2)ccc1N1CCCCC1 | inactive; negative
31 | Cc1ccc(-c2cc(C(=O)Nc3cc(C)ccc3O)no2)cc1 | inactive; negative
32 | O=C(Nc1cc(Br)ccc1O)c1cc(-c2ccc3c(c2)OCO3)on1 | inactive; negative
33 | COC(=O)c1ccccc1NC1=C/C(=N\S(=O)(=O)c2ccc(C(=O)O)cc2)c2ccccc2C1=O | inactive; negative
34 | CN(CCOc1ccc(Cl)cc1)CC(O)c1ccccc1 (stereo not given) | inactive; negative
35 | NS(=O)(=O)c1ccc(NC(=O)c2ccc(-c3ccccc3)cc2)cc1 | inactive; negative
36 | COc1cc(-c2ccc(-[n+]3nc(-c4ccccc4)nn3-c3ccc([N+](=O)[O-])cc3)c(OC)c2)ccc1-[n+]1nc(-c2ccccc2)nn1-c1ccc([N+](=O)[O-])cc1 | inactive; negative
37 | O=C(O)c1ccccc1NS(=O)(=O)c1cccc(-n2sc3ccccc3c2=O)c1 | inactive; negative
38 | Cc1nc(N2CCN(C)CC2)c2c3c(sc2n1)CCCC3 | inactive; negative
39 | N#Cc1ccc(OCC(O)CN2CCN(C(c3ccccc3)c3ccccc3)CC2)cc1 (stereo not given) | active; positive
40 | Cc1sc2ncnc(NC3CCN(Cc4ccccc4)CC3)c2c1C | active; positive
